Source: PubChem (The Scripps Research Institute Molecular Screening Center)
The list is not random: actives were taken first. Their share in the collection is about 1.8%.
PAD4 inh – PAD4 (human) enzyme inhibition; inhibition, % at 6.36 µM; AID 485272; recombinant PAD4, RCA probe fluorescence polarization; Q9UM07; actives 0.41% (n = 330,000);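 active = percent inhibition above a cutoff equal to the mean of all tested compounds plus 3 SD, cut at about 15% in these data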;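 note: 0% = PAD4 with RCA probe and DMSO and 100% = probe without PAD4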
PME-1 primary – PME-1 (human) inhibition. inhibition, % at 5.9 µM. actives 0.53% (n = 320,000). Q9Y570. recombinant PME-1, FP-Rh probe fluorescence polarization;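 active = inhibition above the campaign mean of all compounds plus 3 SD, cut at about 26% in these data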;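 note: competitive labeling of PME-1 active site by serine hydrolase directed probe; 0% = PME-1 with DMSO and 100% = wells lacking PME-1 enzyme; inhibitors block probe labeling so polarization falls and inhibition rises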
Target sequence (Q9Y570 whole entry, looked up): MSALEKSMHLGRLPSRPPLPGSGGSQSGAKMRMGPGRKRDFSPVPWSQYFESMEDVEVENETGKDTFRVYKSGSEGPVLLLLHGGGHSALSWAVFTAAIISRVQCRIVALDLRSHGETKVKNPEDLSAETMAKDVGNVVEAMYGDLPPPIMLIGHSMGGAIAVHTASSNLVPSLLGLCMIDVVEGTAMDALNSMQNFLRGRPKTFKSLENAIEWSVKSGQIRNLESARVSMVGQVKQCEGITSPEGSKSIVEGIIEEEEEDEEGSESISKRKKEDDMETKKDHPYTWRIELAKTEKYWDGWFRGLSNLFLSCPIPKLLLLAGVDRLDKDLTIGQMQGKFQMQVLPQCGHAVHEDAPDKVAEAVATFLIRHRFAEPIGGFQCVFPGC
LYPLA2 counter – blocks human lysophospholipase 2, a PME1 counter-screen; recombinant LYPLA2, FP-Rh probe fluorescence polarization; actives 0.38% (n = 320,000); AID 2177; O95372; inhibition, % at 5.9 µM;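 active = inhibition above the screen-wide mean plus 3 SD, limit set per campaign, cut at about 26% in these data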;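 note: 0% = LYPLA2 with DMSO and 100% = wells lacking LYPLA2 enzyme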
LYPLA1 inh – LYPLA1 (human) inhibition in PME1 counter-screen; O75608; recombinant LYPLA1, FP-Rh probe fluorescence polarization; inhibition, % at 5.9 µM; actives 0.16% (n = 320,000);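 active = inhibition above the mean of all tested compounds plus 3 SD, set per campaign, cut at about 14% in these data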;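 note: inhibitors block serine hydrolase probe labeling of LYPLA1 so polarization falls; 0% = enzyme with DMSO and 100% = wells lacking LYPLA1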
Target sequence (O75608 whole entry, looked up): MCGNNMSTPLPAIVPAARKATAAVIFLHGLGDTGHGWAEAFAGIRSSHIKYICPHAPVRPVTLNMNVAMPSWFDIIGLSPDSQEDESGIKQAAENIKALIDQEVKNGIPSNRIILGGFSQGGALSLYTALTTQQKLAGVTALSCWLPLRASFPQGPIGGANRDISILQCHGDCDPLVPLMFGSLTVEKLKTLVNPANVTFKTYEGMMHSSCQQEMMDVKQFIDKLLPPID
GSTO1 inh – counter-screen for RBBP9 inhibitors: inhibitors of human GSTO1; P78417; recombinant GSTO1, activity-based probe fluorescence polarization; inhibition, % at 5.96 µM; actives 1.1% (n = 300,000);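 active = inhibition above the campaign mean inhibition plus 3 SD, cut at about 35% in these data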;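 note: 0% = GSTO1-1 with DMSO and 100% = wells lacking GSTO1-1 enzyme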
Fam108B counter – counter-screen for RBBP9 inhibitors: inhibitors of mouse Fam108B; recombinant Fam108B, FP-Rh probe fluorescence polarization; inhibition, % at 9.51 µM; actives 0.33% (n = 300,000); AID 1947;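 active = inhibition above the screen mean inhibition plus 3 SD, computed separately per campaign, cut at about 18% in these data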;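 note: inhibitors lower polarization as less probe binds the enzyme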
GSTO1 confirm – confirmation of human GSTO1 inhibitors; actives 54% (n = 2,400); inhibition, % at 5.96 µM; recombinant GSTO1, probe fluorescence polarization; shares compounds with GSTO1 inh;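 active = inhibition above the primary screen's cutoff, its mean inhibition plus 3 SD, cut at about 35% in these data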;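 note: loss of polarization as inhibitors block binding of rhodamine sulfonate ester activity probe; 0% = GSTO1 with DMSO and 100% = wells lacking GSTO1 enzyme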
LYPLA2 confirm – LYPLA2 (human) inhibition, confirmation counter-screen; shares compounds with LYPLA2 counter; recombinant LYPLA2, FP-Rh probe fluorescence polarization; inhibition, % at 5.9 µM; actives 72% (n = 1,100);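 active = mean inhibition across replicates above the hit cutoff set in the primary screen, cut at about 26% in these data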;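 note: blocked labeling of the enzyme by serine hydrolase FP-Rh probe lowers polarization; 0% = enzyme with DMSO and 100% = wells lacking LYPLA2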
PAD4 FP conf – PAD4 (human) inhibition, confirmed; shares compounds with PAD4 inh; recombinant PAD4, RCA probe fluorescence polarization; inhibition, % at 6.36 µM; actives 28% (n = 1,200); AID 488796;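 active = mean inhibition across replicates above the hit cutoff set by the earlier primary screen, cut at about 15% in these data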;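 note: inhibitors block active-site labeling by the probe so polarization falls; 0% = PAD4 with probe and DMSO and 100% = probe without PAD4 enzyme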
The depositor's hits bear a star; x = no result shown.

SMILES	PAD4 inh	PME-1 primary	LYPLA2 counter	LYPLA1 inh	GSTO1 inh	Fam108B counter	GSTO1 confirm	PAD4 FP conf	others
Cn1c(C(O)C(O)c2ccccc2)nc2ccccc21 (centres undefined)	-2	3	4	4	-1	2	x	x
O=C(COC(=O)c1ccc([N+](=O)[O-])s1)NCc1ccc(F)cc1	4	8	10	6	43*	6	16	x
CCN(CC)S(=O)(=O)c1cccc(-c2nnc(SCCCC(=O)c3ccccc3)o2)c1	1	2	-3	2	-2	-8	x	x
COc1cccc(CNCCO)c1OCc1ccc(Cl)cc1	2	1	-1	-4	9	2	x	x
Cc1cccc(-n2ccc(=O)c(C(=O)Nc3ccc(S(=O)(=O)Nc4onc(C)c4C)cc3)n2)c1	-4	-5	-2	-4	1	0	x	x
CC1(C)N([O-])c2cc([N+](=O)[O-])ccc2[N+]1=O	30*	23	-1	0	82*	15	42*	15*
Cc1cc(C(=O)CSc2nnnn2C)c(C)n1-c1cccc(F)c1	1	2	0	-1	34	5	x	x
Cc1ccc(NC2=C/C(=N\S(=O)(=O)c3cccs3)c3ccccc3C2=O)c(C)c1	65*	6	14	0	81*	19*	89*	56*
COc1ccc(S(=O)(=O)Nc2c(O)ccc3ccccc23)cc1OC	-17	-5	-6	-4	45*	-3	8	x
O=C(CCC(=O)N1CCN(S(=O)(=O)c2ccccc2)CC1)c1ccc(Br)cc1	-7	x	x	x	x	x	x	x
Cc1cccc(N/N=C/c2ccc(O)c(O)c2O)c1	0	1	-3	-9	56*	7	23	x
O=S(=O)(Nc1ccc(O)c2ccccc12)c1cccs1	21*	1	1	-1	64*	4	16	-5
Cc1ccc(NC(=S)N2CCC(NC(=O)c3ccc(F)cc3)CC2)cc1C	-3	-4	-4	-1	7	0	x	x
Cc1cc(C)c(S(=O)(=O)Nc2cc(SCC(=O)O)c(O)c3ccccc23)cc1C	49*	15	30*	1	90*	15	5	x	LYPLA2 confirm=2
CC(OC(=O)Cn1cc(C(F)(F)F)ccc1=O)C(=O)N(C)c1ccccc1 (centres undefined)	0	x	x	x	x	x	x	x
Cc1ccc(NC(=O)COC(=O)CCc2c[nH]c3ccccc23)c(C)c1	1	2	1	-4	x	x	x	x
Cc1cc(=O)[nH]c(N/N=C/c2ccc(O)c(O)c2)n1	0	-10	-8	-5	42*	-7	7	x
COc1ccc(Br)cc1CNc1ccc(O)cc1	28*	29*	9	14	86*	4	6	2
CCNC1=C(Cl)C(=O)c2ccccc2C1=O	-5	10	7	6	70*	3	8	x
CCOC(=O)C1CCCN(CC(=O)Nc2nc(-c3ccccc3)cs2)C1 (centres undefined)	0	-4	-2	-4	-3	-4	x	x
Cc1[nH]n(-c2ccccc2)c(=O)c1C(c1ccc(C(=O)O)cc1)c1c(C)[nH]n(-c2ccccc2)c1=O	73*	4	1	1	60*	4	18	13
COC(=O)CCCC1=CC2=CC(=O)C(C)(OC(=O)C3CCCC3)C(=O)C2=CO1 (centres undefined)	3	0	-4	-2	18	-2	x	x
COc1ccc(Cl)cc1S(=O)(=O)NC(C)C(=O)NCc1cccnc1 (centres undefined)	1	-6	-6	-3	-2	-1	x	x
O=C1CCc2cc(S(=O)(=O)Nc3ccccc3)cc3c2N1CC3	-5	2	-5	0	3	-3	x	x
O=C(OCn1ncc(Cl)c(Cl)c1=O)c1ccccc1Cl	28*	-1	8	-7	48*	-2	33	29*
SMILES	PAD4 inh	PME-1 primary	LYPLA2 counter	LYPLA1 inh	GSTO1 inh	Fam108B counter	GSTO1 confirm	PAD4 FP conf	others
N#CC1(NC(=O)COC(=O)c2cc(O)c3ccccc3c2O)CCCCC1	3	13	4	-4	61*	9	57*	x
C=C(C)CC(Nc1ccc(OC)cc1)c1ccco1 (centres undefined)	1	-4	-3	-3	3	0	x	x
COc1cccc(/C=N/Nc2nnc(C)n2N)c1O	39*	-3	0	0	41*	-1	1	0
CCN1CCN(c2ccc(S(=O)(=O)N3CCCCC3)cc2NC(=O)c2ccc([N+](=O)[O-])s2)CC1	-1	-4	-6	3	12	0	x	x
Cc1[nH]n(-c2ccccc2)c(=O)c1N=Nc1ccccc1C(=O)O	1	17	2	-2	41*	9	11	x
CCOc1cc(-c2c(C#N)c(N)nc3c2CCc2ccccc2-3)ccc1O	-4	-4	5	-5	-24	-3	x	x
Oc1ccc(NCc2ccccc2OCc2ccccc2F)cc1	3	26	19	-2	74*	10	10	x
Cc1csc(NC(=O)C(C)Oc2ccc(Cl)cc2C)n1 (centres undefined)	-7	7	-5	-5	x	x	x	x
CC(=O)c1cccc(Nc2nc(-c3ccccc3)nc3ccccc23)c1	-4	0	-3	-4	0	3	x	x
CCN(CCCNS(=O)(=O)c1ccc2c(c1)oc(=O)n2C)c1cccc(C)c1	1	-1	-2	-2	38*	0	36*	x
CCOc1cc(CNc2ccc(N(C)C)cc2)cc(Br)c1OCC(=O)NC(C)(C)C	23*	9	11	2	81*	3	4	0
Cc1occc1-c1nnc(SCCCC(=O)c2ccc(F)cc2)n1C	2	-3	2	0	11	4	x	x
Cc1cc(O)c(N)c(C)c1Cl	2	-2	-4	-2	46*	4	3	x
COc1ccc(C(=O)C[n+]2cn(C(F)F)c3ccccc32)c(F)c1	-7	6	4	2	11	2	x	x
CCCNC1=C(N(C(C)=O)c2cccc(F)c2)C(=O)c2ccccc2C1=O	18*	-1	0	-1	55*	6	41*	-5
